# Measurements from paper PMC5700166.
# Substitutions are numbered along the chain they refer to.
# Tests used:
# Assay in all cases: protein-binding microarray (PBM); PBM: ~300 nM protein, 6 mM HEPES pH 7.8, 80 mM KCl, 0.5 mM EDTA, 0.5 mM EGTA, 6% glycerol, 35 ng/ul poly-dIdC, 1% milk, 1 h, room temperature; Ap Aiptasia and Nv Nematostella (sea anemones) / Co Capsaspora / Aq Amphimedon (sponge) / Dm Drosophila / Hu human; RHD is the Rel homology domain; high values mean tight binding
# Details in all cases: dsDNA, one strand shown
# GST-Ap-NF-kB RHD = target: T1, GST-Ap-NF-kB RHD (Exaiptasia pallida (Aiptasia), UniProt A0A913YAJ5 2-422)
# T1 sequence: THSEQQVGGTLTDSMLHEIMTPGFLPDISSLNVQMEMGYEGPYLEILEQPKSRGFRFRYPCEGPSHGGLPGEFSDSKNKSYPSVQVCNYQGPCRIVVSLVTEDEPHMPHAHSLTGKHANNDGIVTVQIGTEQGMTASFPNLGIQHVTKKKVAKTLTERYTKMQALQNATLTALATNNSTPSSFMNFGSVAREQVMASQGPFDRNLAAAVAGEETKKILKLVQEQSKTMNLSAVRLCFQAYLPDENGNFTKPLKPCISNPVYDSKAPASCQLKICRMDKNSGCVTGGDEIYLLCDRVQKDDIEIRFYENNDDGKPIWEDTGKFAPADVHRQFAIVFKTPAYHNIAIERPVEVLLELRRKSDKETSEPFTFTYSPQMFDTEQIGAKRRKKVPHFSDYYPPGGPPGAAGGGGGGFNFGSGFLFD
# [1] = target: T2, GST-Nv-NF-kB (Cys allele) (Nematostella vectensis, UniProt E5G601 2-411)
# T2 sequence: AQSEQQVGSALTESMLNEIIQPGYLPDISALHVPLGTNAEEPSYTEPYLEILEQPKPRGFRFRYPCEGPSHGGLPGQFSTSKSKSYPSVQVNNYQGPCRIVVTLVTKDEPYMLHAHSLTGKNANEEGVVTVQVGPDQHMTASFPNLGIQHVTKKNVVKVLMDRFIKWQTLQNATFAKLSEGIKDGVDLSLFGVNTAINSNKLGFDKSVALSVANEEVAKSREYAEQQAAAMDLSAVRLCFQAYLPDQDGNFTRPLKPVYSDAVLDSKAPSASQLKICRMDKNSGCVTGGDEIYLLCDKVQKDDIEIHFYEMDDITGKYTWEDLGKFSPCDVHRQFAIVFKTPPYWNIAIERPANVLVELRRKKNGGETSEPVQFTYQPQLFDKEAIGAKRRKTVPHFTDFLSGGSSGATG
# [2] = target: T3, GST-Nv-NF-kB (Ser allele) (Nematostella vectensis, UniProt A7UNT2 2-411)
# T3 sequence: T2 sequence with Q21R, C66S, S207N, E215Q, V217A, E225K, A268E, D399E
# GST-Co-NF-kB = target: T4, GST-Co-NF-kB (Capsaspora owczarzaki, UniProt F1ARL5 200-546)
# T4 sequence: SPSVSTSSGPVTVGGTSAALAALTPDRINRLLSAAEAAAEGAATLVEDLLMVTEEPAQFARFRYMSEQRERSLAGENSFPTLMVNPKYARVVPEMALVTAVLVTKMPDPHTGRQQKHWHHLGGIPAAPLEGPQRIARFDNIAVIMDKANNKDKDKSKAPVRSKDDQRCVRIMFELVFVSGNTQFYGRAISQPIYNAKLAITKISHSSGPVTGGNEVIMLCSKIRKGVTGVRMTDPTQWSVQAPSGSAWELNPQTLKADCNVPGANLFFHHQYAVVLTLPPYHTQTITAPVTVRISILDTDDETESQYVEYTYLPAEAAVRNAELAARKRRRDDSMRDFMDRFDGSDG
# GST-Dm-Relish = target: T5, GST-Dm-Relish (Drosophila melanogaster, UniProt Q94527 99-473)
# T5 sequence: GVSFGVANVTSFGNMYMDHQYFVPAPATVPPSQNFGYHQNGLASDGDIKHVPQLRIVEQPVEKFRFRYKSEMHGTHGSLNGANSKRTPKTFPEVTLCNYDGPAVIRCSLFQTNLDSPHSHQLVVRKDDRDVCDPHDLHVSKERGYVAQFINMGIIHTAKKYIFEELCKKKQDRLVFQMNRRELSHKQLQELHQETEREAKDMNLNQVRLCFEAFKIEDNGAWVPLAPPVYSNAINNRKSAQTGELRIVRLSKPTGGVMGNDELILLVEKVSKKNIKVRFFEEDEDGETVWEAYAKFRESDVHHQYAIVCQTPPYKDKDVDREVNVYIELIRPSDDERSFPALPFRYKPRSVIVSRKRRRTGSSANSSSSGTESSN
# GST-Aq-NF-kB = target: T6, GST-Aq-NF-kB (Amphimedon queenslandica, UniProt A9Y5G7 2-389)
# T6 sequence: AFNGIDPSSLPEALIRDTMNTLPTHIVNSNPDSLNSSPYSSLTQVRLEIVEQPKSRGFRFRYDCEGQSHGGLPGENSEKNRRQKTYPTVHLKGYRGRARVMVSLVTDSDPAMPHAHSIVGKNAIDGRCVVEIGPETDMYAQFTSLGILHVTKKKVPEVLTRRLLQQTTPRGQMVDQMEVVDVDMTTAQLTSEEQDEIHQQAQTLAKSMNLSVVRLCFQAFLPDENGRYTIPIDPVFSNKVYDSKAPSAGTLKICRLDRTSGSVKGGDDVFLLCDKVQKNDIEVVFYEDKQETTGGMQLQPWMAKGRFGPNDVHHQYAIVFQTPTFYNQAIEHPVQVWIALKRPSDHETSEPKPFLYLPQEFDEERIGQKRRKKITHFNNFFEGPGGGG
Sequence,binding signal (GST-Ap-NF-kB RHD) [z-score],binding signal [1] [z-score],binding signal [2] [z-score],binding signal (GST-Co-NF-kB) [z-score],binding signal (GST-Dm-Relish) [z-score],binding signal (GST-Aq-NF-kB) [z-score]
CCGATTAACATCAGGGGAACTAATGATGTTAATCGGGTCTTGATTCGCTTGACGCTGCTG,4.99,5.41,6.66,6.12,4.37,4.07
CCGATTAACATCATGTTGGGAAATGATGTTAATCGGGTCTTGATTCGCTTGACGCTGCTG,1.02,2.29,,2.51,,1.2
CCGATTAACATCAGGGAAAGGGATGATGTTAATCGGGTCTTGATTCGCTTGACGCTGCTG,2.49,3.29,,2.1,,2.84
CCGATTAACATCACCAGTTTCCCTGATGTTAATCGGGTCTTGATTCGCTTGACGCTGCTG,2.66,3.06,,3.09,,2.6
CCGATTAACATCACATCTTTCCCTGATGTTAATCGGGTCTTGATTCGCTTGACGCTGCTG,2.24,3.96,,3.84,,4.25
CCGATTAACATCAATTTACCCACTGATGTTAATCGGGTCTTGATTCGCTTGACGCTGCTG,1.67,1.68,,2.34,,1.45
CCGATTAACATCAGTACGGGAAATGATGTTAATCGGGTCTTGATTCGCTTGACGCTGCTG,1.79,3.11,,2.65,,2.81
CCGATTAACATCACCTCTTTCCCTGATGTTAATCGGGTCTTGATTCGCTTGACGCTGCTG,2.58,2.64,,3.61,,2.52
CCGATTAACATCAAAGCATTCCCTGATGTTAATCGGGTCTTGATTCGCTTGACGCTGCTG,2.32,3.04,,2.52,,3.35
CCGATTAACATCAATCGGGAAATTGATGTTAATCGGGTCTTGATTCGCTTGACGCTGCTG,1.3,3.45,,2.19,,2.1
CCGATTAACATCATGATGGGAAATGATGTTAATCGGGTCTTGATTCGCTTGACGCTGCTG,1.17,2.84,,1.71,,1.64
CCGATTAACATCACTTTCCCAAATGATGTTAATCGGGTCTTGATTCGCTTGACGCTGCTG,1.27,2.64,,2.28,,1.54
CCGATTAACATCAGGGACAAAAATGATGTTAATCGGGTCTTGATTCGCTTGACGCTGCTG,2,3.15,,2.39,,2.39
CCGATTAACATCACCCACTTCCCTGATGTTAATCGGGTCTTGATTCGCTTGACGCTGCTG,1.06,1.67,,1.4,,1.65
CCGATTAACATCAAATCGGGAAATGATGTTAATCGGGTCTTGATTCGCTTGACGCTGCTG,1.42,3.49,,2,,1.61
CCGATTAACATCAGAATCTCCCATGATGTTAATCGGGTCTTGATTCGCTTGACGCTGCTG,1.74,2.74,,1.64,,2.73
CCGATTAACATCAGGTCGGGAAATGATGTTAATCGGGTCTTGATTCGCTTGACGCTGCTG,1.76,2.6,,3.1,,1.83
CCGATTAACATCAACTGGGAAAATGATGTTAATCGGGTCTTGATTCGCTTGACGCTGCTG,1.66,3.04,,3.52,,1.65
CCGATTAACATCATGGAGGGAGGTGATGTTAATCGGGTCTTGATTCGCTTGACGCTGCTG,1.29,1.62,,1.14,,1.34
CCGATTAACATCAGATTTCTCCCTGATGTTAATCGGGTCTTGATTCGCTTGACGCTGCTG,1.96,3.11,,2.92,,3.18
CCGATTAACATCATACAAGGGAGTGATGTTAATCGGGTCTTGATTCGCTTGACGCTGCTG,1.02,1.41,,1.46,,2.84
CCGATTAACATCAAGCCCCCCCCTGATGTTAATCGGGTCTTGATTCGCTTGACGCTGCTG,5.25,4.21,,4.89,,4.71
CCGATTAACATCAATTCCCGTACTGATGTTAATCGGGTCTTGATTCGCTTGACGCTGCTG,1.81,2.92,,2.55,,2.81
CCGATTAACATCAGGGGTAGGTTTGATGTTAATCGGGTCTTGATTCGCTTGACGCTGCTG,2.16,1.65,,3.22,,2.1
CCGATTAACATCAGGGAAAGGAATGATGTTAATCGGGTCTTGATTCGCTTGACGCTGCTG,1.83,3.07,,1.48,,2.97
CCGATTAACATCAGACTGGGAAATGATGTTAATCGGGTCTTGATTCGCTTGACGCTGCTG,1.4,1.92,,3.05,,1.18
CCGATTAACATCACTCCCTAAAATGATGTTAATCGGGTCTTGATTCGCTTGACGCTGCTG,1.35,2.35,,1.22,,3.48
CCGATTAACATCATTTCCCTTGATGATGTTAATCGGGTCTTGATTCGCTTGACGCTGCTG,1.97,4.19,,1.95,,3.49
CCGATTAACATCACGGTGGGAAATGATGTTAATCGGGTCTTGATTCGCTTGACGCTGCTG,2.05,2.39,,2.77,,1.94
CCGATTAACATCATCAGGGAAAATGATGTTAATCGGGTCTTGATTCGCTTGACGCTGCTG,2.12,4.35,,2.95,,2.95
